± gives the standard deviation.
Columns and labels:
[1] = tested on: MILI (PIWIL2) piRISC loaded with L1MC piRNA (26 nt); assay: pre-steady-state target cleavage rate (min^-1); guide: L1MC piRNA 5'p-UAACUAAAUACUAUGCAAGCUGUAGG; higher = faster piRNA-guided slicing of the target
Outline: (§1)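 A transcribed, DNA-blocked target RNA library (0.1 nM) and 1 nM active affinity-purified piRISC bearing one synthetic guide were incubated in HEPES–potassium acetate buffer at 33 °C for 0–8 or 0–960 min, either with or without 500 nM GTSF1 partner protein. Uncleaved targets were sequenced, normalised to depth and to weakly complementary targets, and pooled over three trials, with k3 capped at 0.0001 min^-1. The pre-steady-state cleavage rate was derived with a burst-and-steady-state fit.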

[2] = tested on: EfPiwi piRISC loaded with L1MC piRNA (26 nt); assay: pre-steady-state target cleavage rate (min^-1); auxiliary factor: 500 nM Ephydatia muelleri Gtsf1; guide: L1MC piRNA 5'p-UAACUAAAUACUAUGCAAGCUGUAGG; MIWI and MILI are mouse PIWI proteins and EfPiwi is from a freshwater sponge; tags in brackets are library labels; higher = faster piRNA-guided slicing of the target
Outline: as §1

[3] = auxiliary factor: 500 nM mouse GTSF1
[4] = auxiliary factor: none (no GTSF1)

Sequence	pre-steady-state target cleavage rate [1, 3]	pre-steady-state target cleavage rate [1, 4]	pre-steady-state target cleavage rate [2]
UCCUGGAACAGCUUGCGUAGUAUUUAGUUA	0.277 ± 0.016	0.00716 ± 0.0018	0.00807 ± 0.0034
UCCUGCUACAGCUAUGCAUAGUAUUUAGUUA	0.257 ± 0.022	0.0069 ± 0.0021	0.012 ± 0.0044
UCCUGGAUCAGCUUGCAUAGUAUUUACAAA	0.105 ± 0.021	0.00255 ± 0.0024	0.00404 ± 0.002
UCCUGGAACUCCUUGCAUAGUAUUUAGUUA	0.238 ± 0.02	0.00487 ± 0.0017	0.0352 ± 0.009
UCCUCCUACAGCUAGCAUAGUAUUUAGUAA	0.199 ± 0.023	0.00331 ± 0.0021	0.005 ± 0.0022
UCCUGGAUGUCCUUGCAUAGUAUUUAAGUUA	0.173 ± 0.023	0.00879 ± 0.0027	0.0217 ± 0.0093
UCCUCGUAGAGCUUGCAUAGUAUUUAGUUA	0.266 ± 0.012	0.00554 ± 0.0023	0.0385 ± 0.0086
UCCUGGAUGUCCUUGCAUAUUAUUUAGUUA	0.038 ± 0.011	0.0028 ± 0.0027	0.00283 ± 0.0025
UCCUGGAUCAGCUUGCAGAGUAUUUAGUUA	0.111 ± 0.015	0.00641 ± 0.002	0.00715 ± 0.0022
UCCUGGUACAGCAUGCAUAGUAUUUAGAUA	0.137 ± 0.025	0.00437 ± 0.0029	0.00412 ± 0.0025
UCCUGGAUGUCCUUGCAUAGUCUUUAGUUA	0.0269 ± 0.0075	0.00468 ± 0.0022	0.00326 ± 0.0014
UCCUGGAUCAGCAUUGCAUAGUAUUUAGUUA	0.278 ± 0.024	0.0103 ± 0.0029	0.0605 ± 0.015
UCCUGGAUGAGCUUGCAUAUUAUUUAGUUA	0.0637 ± 0.0072	0.00304 ± 0.003	0.00658 ± 0.0032
UCCUGGAAGAGCUUGCAUAGUUUUUAGUUA	0.0486 ± 0.011	0.004 ± 0.0023	0.00316 ± 0.003
UCCUGGUACAGCUUGCCAUAGUAUUUAGUUA	0.224 ± 0.059	0.00532 ± 0.0033	0.0045 ± 0.0021
UCCUGGAUCAGCUUGCAUAGUAUUGUAGUUA	0.176 ± 0.018	0.00992 ± 0.0032	0.00652 ± 0.0027
UCCUGCUUCUGCUUGCAUAGUAUUUAGUUA	0.199 ± 0.016	0.00864 ± 0.0018	0.0112 ± 0.0038
UCCUCCUACACGUUGCAUAGUAUUUAGUUA	0.321 ± 0.021	0.00729 ± 0.0026	0.136 ± 0.035
UCCUGGAUGAGCUUGCAUAGUCUUUAGUUA	0.0764 ± 0.012	0.00627 ± 0.0022	0.0107 ± 0.0033
UCCUGGUACAGCAUGCAUAGUAUUAAGUUA	0.292 ± 0.06	0.0046 ± 0.003	0.00442 ± 0.002
UCCUCCUCCAGCUUGCAUAGUAUUUAGUUA	0.265 ± 0.019	0.00605 ± 0.0026	0.194 ± 0.056
UCCUGGAACUGCAUGCAUAGUAUUUAGUUA	0.224 ± 0.013	0.00585 ± 0.0025	0.0126 ± 0.0039
UCCUGGAACAGCUUGCAUAGUAUUUAGUUA [g2:g23:cont:t1A]	0.297 ± 0.019	0.0103 ± 0.0024	0.0806 ± 0.018
UCCUGGAUGUCCUGCAUAGUAUUUAGUUA	0.094 ± 0.013	0.00628 ± 0.0019	0.00358 ± 0.0026
UCCUCGUACAGCUUGCAUAGUAUUUUGUUA	0.143 ± 0.016	0.00289 ± 0.0028	0.007 ± 0.0031
UCCUGCCUACAGCUUGCAUAGUAUUUAGUUA	0.342 ± 0.022	0.0113 ± 0.0037	0.0909 ± 0.021

Sequence	pre-steady-state target cleavage rate [1, 3]	pre-steady-state target cleavage rate [1, 4]	pre-steady-state target cleavage rate [2]
UCCUCCUACAGCCUGCAUAGUAUUUAGUUA	0.287 ± 0.018	0.0111 ± 0.0024	0.0698 ± 0.018
UCCUGGAACACCUUGCAUAGUAUUUAGUUA	0.234 ± 0.026	0.00811 ± 0.0025	0.0061 ± 0.0032
UCCUCCUACAGCUUGCAUAGUAAUUUGUUA	0.111 ± 0.021	0.00269 ± 0.0026	0.00652 ± 0.0028
UCCUGGUACAGCUUGCAAAGUAUUUAGUUA	0.11 ± 0.013	0.00987 ± 0.0024	0.0101 ± 0.0035
UCCUGGAUCACGCUUGCAUAGUAUUUAGUUA	0.205 ± 0.018	0.00715 ± 0.0036	0.223 ± 0.05
UCCUGCUACAGCAUGCAUAGUAUAUAGUUA	0.284 ± 0.03	0.0054 ± 0.0024	0.00599 ± 0.0029
UCCUGGUGCAGCUUGCAUAGUAUUUAGUUA	0.287 ± 0.017	0.0103 ± 0.0029	0.0864 ± 0.018
UCCUGGAUGUGCUGUGCAUAGUAUUUAGUUA	0.131 ± 0.015	0.00886 ± 0.004	0.00568 ± 0.0024
UCCUCCUACAGCGUGCAUAGUAUUUAGUUA	0.309 ± 0.021	0.00999 ± 0.003	0.1 ± 0.026
UCCUGCUACAGCUUGCAUAGUAUUUAUUUA	0.148 ± 0.03	0.00466 ± 0.0021	0.0055 ± 0.0037
UCCUGGUACAGCUUGCUUAGUAUAUAGUUA	0.197 ± 0.045	0.00855 ± 0.0026	0.0737 ± 0.025
UCCUGGAUCGGCUUGCAUAGUAUUUAGUUA	0.261 ± 0.016	0.0131 ± 0.0022	0.0523 ± 0.0092
UCCUCCUACAGCAUGCAUAGUAUUUACUUA	0.16 ± 0.022	0.00307 ± 0.0026	0.00211 ± 0.0017
UCCUCCUACAGCUUCCAAAGUAUUUAGUUA	0.13 ± 0.019	0.0037 ± 0.0022	0.00527 ± 0.0019
UCCUGGAUGAGACUUGCAUAGUAUUUAGUUA	0.186 ± 0.021	0.00953 ± 0.0028	0.00434 ± 0.003
UCCUGGUACAGCUUGCAGAGUAUUUAGUUA	0.121 ± 0.026	0.00836 ± 0.0028	0.00371 ± 0.0027
UCCUCGUACAGCUUGCAUAGUAAUUAGUUA	0.283 ± 0.017	0.00698 ± 0.0019	0.111 ± 0.033
UCCUCCUACUGCUUGCAUAGUAUUUAGUUA	0.27 ± 0.016	0.00899 ± 0.0022	0.0494 ± 0.015
UCCUGGAACAGCUUGCAUCGUAUUUAGUUA	0.0882 ± 0.013	0.00682 ± 0.0024	0.0172 ± 0.0048
UCCUGGAACAGCUUACAUAGUAUUUAGUUA	0.223 ± 0.018	0.00953 ± 0.0027	0.0502 ± 0.012
UCCUCCUACAGCUUGGCAUAGUAUUUAGUUA	0.338 ± 0.057	0.00447 ± 0.0021	0.0133 ± 0.0047
UCCUGGAUGUGCUUGCAUAGUAAUUAGUUA	0.095 ± 0.013	0.00684 ± 0.0024	0.00847 ± 0.0037
UCCUCCUACAGCUUGCAUAGUAUCUUAGUUA	0.285 ± 0.022	0.00811 ± 0.0026	0.0254 ± 0.011
UCCUCCUUCAGCUUGCAUACUAUUUAGUUA	0.0786 ± 0.013	0.00296 ± 0.0027	0.00784 ± 0.0025
UCCUGGAUCAGCUUGCAUAAUAUUUAGUUA	0.253 ± 0.031	0.00396 ± 0.0026	0.0108 ± 0.0031
